Assay results from PubChem BioAssay (Tox21).
Inconclusive results are not listed. Calls of active or inactive are those of the source. The call rests on the fitted dose curve.

Assays:
[1] = target: Acetylcholinesterase (Homo sapiens) (UniProt P22303); assay: Acetylcholinesterase (AChE) small molecule antagonists: colormetric cell-based qHTS assay (AID 1347395); further: nearly all actives have a fitted effect of over 30% in size
Procedure, shortened: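 Homogeneous whole-cell format. SH-SY5Y cells seeded overnight, dosed with compound (30 min, 37 C, 5% CO2), then given DTNB/acetylthiocholine cocktail for 90 min at 37 C; colorimetric signal.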

[2] = target: Acetylcholinesterase (Homo sapiens) (UniProt P22303); assay: Acetylcholinesterase (AChE) small molecule antagonists: enzyme-based qHTS assay (AID 1347397); conditions: Potency: AChE enzyme activity inhibition; outcome: AChE enzyme activity inhibition; further: nearly all actives have a fitted effect of over 55% in size
Procedure, shortened: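 First, recombinant human AChE (50 mU/mL as dispensed) received test compound or DMSO. Second, plates stood 30 min at room temperature. Third, DTNB and acetylthiocholine were added, followed by 10 min at room temperature and colorimetric detection.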

[3] = target: Acetylcholinesterase (Homo sapiens) (UniProt P22303); assay: Acetylcholinesterase (AChE) small molecule antagonists: fluorescence cell-based qHTS assay (AID 1347398); conditions: Potency: AChE activity; outcome: AChE activity; further: nearly all actives have a fitted effect of over 50% in size
Procedure, shortened: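 Homogeneous quantitative HTS format. SH-SY5Y cells seeded at 2,000 per well settle overnight at 37 C. Compound pretreatment runs 30 min (37 C, 5% CO2); substrate/probe mix then reacts 40 min at RT before reading 490/520 nm.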

[4] = target: Acetylcholinesterase (Homo sapiens) (UniProt P22303); assay: Acetylcholinesterase (AChE) small molecule antagonists: enzyme-based qHTS assay with human liver microsomes (AID 1347399); conditions: Potency: qHTS inhibition; outcome: qHTS inhibition; further: nearly all actives have a fitted effect of over 60% in size
Procedure, shortened: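 Recombinant human AChE (50 mU/mL in the enzyme mix) and human liver microsomes (0.25 mg/mL final) were preincubated with compound and NADPH (0.25 mg/mL final) for 30 min at 37 C. Acetylthiocholine/DTNB was then added; thiocholine was read colorimetrically after 10 min at room temperature.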
On the % scale 0 is the no-effect control and ±100 the full control effect.

Acetylcholinesterase (Homo sapiens), sequence (P22303 whole entry, looked up): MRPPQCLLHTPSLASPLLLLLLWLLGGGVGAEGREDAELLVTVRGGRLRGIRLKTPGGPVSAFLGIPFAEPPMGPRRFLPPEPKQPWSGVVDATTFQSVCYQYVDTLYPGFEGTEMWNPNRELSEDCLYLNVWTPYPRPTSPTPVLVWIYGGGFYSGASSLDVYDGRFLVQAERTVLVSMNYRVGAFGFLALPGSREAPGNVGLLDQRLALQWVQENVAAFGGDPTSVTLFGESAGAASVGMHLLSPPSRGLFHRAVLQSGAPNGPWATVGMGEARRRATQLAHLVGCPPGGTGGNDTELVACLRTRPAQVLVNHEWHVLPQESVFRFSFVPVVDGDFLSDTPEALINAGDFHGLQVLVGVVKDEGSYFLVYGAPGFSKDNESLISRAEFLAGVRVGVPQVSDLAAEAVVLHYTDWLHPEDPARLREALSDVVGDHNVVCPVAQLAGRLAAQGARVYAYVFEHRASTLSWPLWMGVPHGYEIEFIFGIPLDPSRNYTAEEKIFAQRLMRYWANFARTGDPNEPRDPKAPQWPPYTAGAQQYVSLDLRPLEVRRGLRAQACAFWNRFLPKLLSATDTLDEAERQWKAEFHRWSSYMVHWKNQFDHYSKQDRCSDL

CCCCCCCCCCCCCCCS(=O)(=O)Oc1ccccc1
inactive: Potency [1] | Potency [2] | Potency [3] | Potency [4]

CCCCOC(=O)C(C)O (stereo not drawn)
inactive: Potency [1] | Potency [2] | Potency [3] | Potency [4]

CC(C(=O)O)c1ccc2c(c1)Cc1cccnc1O2 (stereo not drawn)
inactive: Potency [1] | Potency [2] | Potency [3] | Potency [4]

Clc1nc2ccccc2nc1Cl
inactive: Potency [1] | Potency [2] | Potency [3] | Potency [4]

C[Si](Cl)(c1ccccc1)c1ccccc1
inactive: Potency [1] | Potency [2] | Potency [3] | Potency [4]

O=c1c(-c2ccccc2)c1-c1ccccc1
inactive: Potency [1] | Potency [2] | Potency [3] | Potency [4]

CCC(C)(Oc1ccc(C2(c3ccc(OC(C)(CC)C(=O)O)cc3)CCCCC2)cc1)C(=O)O (stereo not drawn)
inactive: Potency [1] | Potency [2] | Potency [3] | Potency [4]

CN(C)CCc1c[nH]c2ccc(CS(=O)(=O)N3CCCC3)cc12
inactive: Potency [1] | Potency [2] | Potency [3] | Potency [4]

CCN(CC)c1ccc(C(=C2C=CC(=[N+](CC)CC)C=C2)c2cc(S(=O)(=O)O)ccc2S(=O)(=O)[O-])cc1
inactive: Potency [1] | Potency [2] | Potency [3] | Potency [4]

N#CCc1ccccc1[N+](=O)[O-]
inactive: Potency [1] | Potency [2] | Potency [3] | Potency [4]

CCCCCCCCCC(C)C=O (stereo not drawn)
inactive: Potency [1] | Potency [2] | Potency [3] | Potency [4]

CCCCOCCCC
inactive: Potency [1] | Potency [2] | Potency [3] | Potency [4]

Cc1ccccc1N=Nc1ccc(N=Nc2c(O)ccc3ccccc23)c(C)c1
inactive: Potency [1] | Potency [2] | Potency [3] | Potency [4]

OCCCS
inactive: Potency [1] | Potency [2] | Potency [3] | Potency [4]

CCC(C)NC(N)=O (stereo not drawn)
inactive: Potency [1] | Potency [2] | Potency [3] | Potency [4]

COc1cccc(O)c1O
inactive: Potency [1] | Potency [2] | Potency [3] | Potency [4]

CC1(C)CC(N)CC(C)(C)N1
inactive: Potency [1] | Potency [2] | Potency [3] | Potency [4]

O=C1C=CCCC1
inactive: Potency [1] | Potency [2] | Potency [3] | Potency [4]

C=COCC1CCC(COC=C)CC1 (stereo not drawn)
inactive: Potency [1] | Potency [2] | Potency [3] | Potency [4]

CCO[Si](CCC1CCC2OC2C1)(OCC)OCC (stereo not drawn)
inactive: Potency [1] | Potency [2] | Potency [3] | Potency [4]

O=[N+]([O-])c1cccc(I)c1
inactive: Potency [1] | Potency [2] | Potency [3] | Potency [4]

CC(=O)c1ccc[nH]1
inactive: Potency [1] | Potency [2] | Potency [3] | Potency [4]

O=C(O)c1cc(N=Nc2ccc([N+](=O)[O-])cc2)ccc1O
inactive: Potency [1] | Potency [2] | Potency [3] | Potency [4]

Oc1cccc(Nc2ccccc2)c1
inactive: Potency [1] | Potency [2] | Potency [3] | Potency [4]

CCCc1ccc(O)c(OC)c1
inactive: Potency [1] | Potency [2] | Potency [3] | Potency [4]

CCc1ccc(C)nc1
inactive: Potency [1] | Potency [2] | Potency [3] | Potency [4]

Cc1nc(-c2ccc(Cl)cc2)oc1COC(C)(C)C(=O)O
inactive: Potency [1] | Potency [2] | Potency [3] | Potency [4]

Oc1ccc(Nc2ccccc2)cc1
inactive: Potency [1] | Potency [2] | Potency [3] | Potency [4]

CCNC(=O)NCc1cccc(Cl)c1
inactive: Potency [1] | Potency [2] | Potency [3] | Potency [4]

CC/C=C\CCCCCCCCCCOC(C)=O
inactive: Potency [1] | Potency [2] | Potency [3] | Potency [4]

Nc1cccc(S(=O)(=O)O)c1
inactive: Potency [1] | Potency [2] | Potency [3] | Potency [4]

C#C[C@]1(OC(C)=O)CC[C@H]2[C@@H]3CCC4=C/C(=N/O)CC[C@@H]4[C@H]3CC[C@@]21CC
inactive: Potency [1] | Potency [2] | Potency [3] | Potency [4]

CCCCC1C(=O)N(c2ccccc2)N(c2ccc(O)cc2)C1=O (stereo not drawn)
inactive: Potency [1] | Potency [2] | Potency [3] | Potency [4]

BrC/C=C/CBr
inactive: activity, negative = inhibition [1] 1.18% [at 23.6 µM] | activity change, negative = inhibition [2] 2.59% [at 23.6 µM] | activity change, negative = inhibition [3] 7.15% [at 23.8 µM] | activity change, negative = inhibition [4] -2.1% [at 23.6 µM]

CCCCCCCC/C=C\CCCCCCCC(=O)OCCCC
inactive: activity, negative = inhibition [1] 0.807% [at 23.6 µM] | activity change, negative = inhibition [2] 0.806% [at 23.6 µM] | activity change, negative = inhibition [3] -0.0934% [at 23.8 µM] | activity change, negative = inhibition [4] 0.083% [at 23.6 µM]

CC(C)CCCC(C)CCO (stereo not drawn)
inactive: Potency [1] | Potency [2] | Potency [3] | Potency [4]

CC1(C)C(=O)N(CO)C(=O)N1CO
inactive: Potency [1] | Potency [2] | Potency [3] | Potency [4]

O=C1OC(=O)c2ccccc21
inactive: Potency [1] | Potency [2] | Potency [3] | Potency [4]

Cc1cc(C)c(O)c(C(C)(C)C)c1
inactive: Potency [1] | Potency [2] | Potency [3] | Potency [4]

O=C(NCCO[N+](=O)[O-])c1cccnc1
inactive: Potency [1] | Potency [2] | Potency [3] | Potency [4]

O=C(O)c1cccnc1C(=O)O
inactive: Potency [1] | Potency [2] | Potency [3] | Potency [4]

CC1(C)C(=O)C(C)(C)C1=O
inactive: Potency [1] | Potency [2] | Potency [3] | Potency [4]
